Bioassay records from PubChem BioAssay.
An excerpt weighted towards active compounds, which were near 7.9% of everything screened.
SW480 rerep: DNA re-replication induction in SW480 cells. SW480 DNA re-replication, Hoechst DNA content imaging, 48 h. Potency, µM (highest dose often 46.1 µM), without a hit: at the highest dose re-replication activation, hits mostly activators. 340,000 compounds, 1.8% hits. AID 624297; also: % of control where 0% means no effect; nearly all actives have a fitted effect of over 55% in size
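Quantitative HTS format with DMSO vehicle controls; 48 hr drug incubation at 37 C, then 40 min Hoechst staining and scanning imager measurement at 405 nm excitation.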
MCF10A rereplic: DNA re-replication induction in MCF 10a cells; MCF 10A DNA re-replication, Hoechst nuclear intensity, 48 h; 350,000 compounds, 2.9% hits; Potency, µM (top dose mostly 46.1 µM), without a hit: at the highest dose activity, positive = re-replication, hits mostly activators; also: % of control where 0% means no effect; nearly all actives have a fitted effect of over 50% in size
HT1080NT lethal: kills 2HG-producing HT-1080-NT fibrosarcoma cells; HT-1080-NT fibrosarcoma viability, CellTiter-Glo ATP luminescence, 48 h; Potency, µM (titrated, usually from 46.1 µM), without a hit: at the highest dose activity, negative = less viability, hits mostly cytotoxic; 360,000 compounds, 1.6% hits; AID 686970;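 also: NT is the 2HG producing partner of a matched IDH1 knockdown line; 0% = DMSO-treated cells and -100% = media-only wells without cells; nearly all actives have a fitted effect of over 55% in size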
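Read-out is CellTiter-Glo luminescence after 10 minutes at room temperature, following 48 hours' compound treatment of HT-1080-NT cells (750 cells/well, RPMI, 5% FBS, 37 degrees C).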
KB-V1 MDR tox: KB-V1 MDR subline cytotoxicity | AID 1347076 | KB-V1 MDR cells viability, CellTiter-Glo, 72 h | 400,000 compounds, 3.4% hits | Potency, µM (top dose mostly 46.1 µM), most hits filed as cytotoxic; also: % is scaled to controls: 0 for no effect and ±100 for the full control effect; nearly all actives have a fitted effect of over 60% in size
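KB-V1 cells (P-gp-expressing MDR subline of KB-3-1) in phenol-red-free DMEM with 10% FBS were exposed to library compounds over a concentration series for 72 h at 37 degrees C. Viability read by CellTiter-Glo luminescence; concentration-effect curves fitted after normalization.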
KB-3-1 tox: KB-3-1 parental cell cytotoxicity; KB-3-1 viability, CellTiter-Glo ATP luminescence, 72 h; Potency, µM (series often up to 46.1 µM), most hits filed as cytotoxic; 400,000 compounds, 1.4% hits; AID 1347075; also: % is scaled to controls: 0 for no effect and ±100 for the full control effect; nearly all actives have a fitted effect of over 60% in size
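Here the drug-naive KB-3-1 line serves as comparator for MDR sub-line selectivity; cells received compound titrations, 72 h at 37 °C, then CellTiter-Glo readout.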
HT1080 IDH1KD tx: HT-1080 IDH1 knockdown cell toxicity (counter line). 360,000 compounds, 2% hits. Potency, µM (series often up to 46.1 µM), without a hit: at the highest dose activity, negative = toxicity, hits mostly cytotoxic. HT-1080 IDH1 knockdown viability, ATP luminescence, 48 h;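 also: 0% = DMSO wells and -100% = cell-free medium wells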
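IDH1KD HT-1080 cells, 750/well, RPMI + 5% FBS; compound pinned after 2 h settling; 48 h, 37 °C; CellTiter-Glo luminescence; % activity normalised to DMSO and no-cell wells; curves fitted, classed by r2 and efficacy.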
* hit, by the source's call; i = inactive; ? = inconclusive; . = not tested or not shown; [ ] = remark or other dose. Calls follow the shape of the dose curve; as a rule, active = well fitted curve in the direction sought with a large enough effect; inconclusive = small, poorly fitted or top-dose-only effect, or another doubt; inactive = no such curve, though single readings can be large; an effect the other way counts as inactive or inconclusive. Potency is read from the fitted curve at half-maximal effect.

SMILES | SW480 rerep | MCF10A rereplic | HT1080NT lethal | KB-V1 MDR tox | KB-3-1 tox | HT1080 IDH1KD tx
CCn1cc([N+](=O)[O-])c(C(=O)N2N=C(c3cccc4ccccc34)CC2c2ccccc2O)n1 (centres undefined) | ? | 12% | ? | i | i | 18µM*
C#CC[N+](C)(C)CCCCCCCC | -1% | 11% | ? | i | 5.2µM* | ?
O=C(/C=C/c1cn(CC(O)CN2CCCCCC2)c2ccccc12)c1cccs1 (centres undefined) | 18µM* | 15µM* | 18µM* | ? | ? | 21µM*
COc1cc(OC)cc(-c2nnc(SCC(=O)N3CCCc4ccccc43)o2)c1 | 5% | ? | -4% | i | i | -2%
CC1=C(c2ccccc2)C(=S)NC(C)(C)C1 | -9% | 0% | -10% | i | i | 33µM*
CC(=O)NC(=S)Nc1ccc(-c2nc3ccc(C)cc3s2)cc1 | -5% | 6% | 5% | i | i | 2%
COc1ccc(NC(=O)c2ccc(C(=O)Nc3ccc(OC)cc3OC)cc2)c(OC)c1 | 5.2µM* | -7% | 12% | i | i | 5%
CCOC(=O)Nc1ccc2c(CN3C(=O)NC(CC)(CC)C3=O)cc(=O)oc2c1 | -7%[9.22 µM] | -10% | -3% | i | i | -3%
Cc1ccc(N2C(=O)C(Cl)=C(NCc3ccccc3)C2=O)c(C)c1 | -6% | 2% | -4% | ? | i | -4%
O=C(N/N=C/c1ccc(O)cc1O)c1ccncc1 | ? | 0% | ? | ? | ? | 7.3µM*
COc1ccc(CCN2C(=O)c3ccccc3C2c2nnnn2-c2ccc3c(c2)OCCO3)cc1OC (centres undefined) | . | . | 2% | ? | i | 20%
CCc1c(C)nc2ncnn2c1N1CCCC(C(=O)NCc2ccco2)C1 (centres undefined) | -12% | 1% | 1% | i | ? | 5%
CCOC(=O)c1cc(Br)c(=O)n2ccccc12 | -5% | -2% | 7% | 15µM* | i | 10%
CN(C)CCCN1C(=O)c2cc3ccccc3cc2C1=O | -3% | 0% | -5% | i | i | -1%
Cc1ccc(S(=O)(=O)N(CCC(=O)NCC(c2ccccc2)N(C)C)c2ccccc2)cc1 (centres undefined) | 0% | 2% | -10% | 10µM* | i | 13%
O=C(CSCc1ccccc1Br)NNC(=S)NCc1ccco1 | 0% | ? | 8% | ? | ? | 5%
C=CCN1C(c2ccc(OCC)cc2)=CS/C1=C(\C#N)c1nnc2n1CCCCC2 | 19% | ? | ? | i | i | ?
C[C@H](O)[C@@H]1C(=O)N2CCc3ccc(-c4ccccc4)cc3[C@@H]2C[C@@H]1N(C)C(=O)c1ccc(C#N)cc1 | 2% | 8% | 0% | i | i | -5%
c1ccc(Cc2c(-c3ccccc3)nc3c4ccccc4ccn23)cc1 | . | . | 5% | i | i | 8%
Cc1ccccc1Cn1cc(NC(=O)c2noc3c2CC(C(C)(C)C)CC3)cn1 (centres undefined) | ? | ? | ? | 18µM* | i | ?
c1ccc(-n2nnnc2Oc2cccc3cccnc23)cc1 | -4% | 6% | 7.9µM* | ? | i | ?
COc1ccccc1Cc1c(C2CCCCC2)nc2ccc(C)cn12 | . | . | 13µM* | i | i | ?
O=C(CSc1ccccn1)Nc1ccc2c(c1)CCC2 | -19% | ? | 6% | i | i | 3%
O=C(NCCc1ccc(Cl)cc1)c1ccc2nc[nH]c2c1 | -4% | 17% | 0% | i | i | -1%
Cc1nnc2sc(SCc3cccc(Cl)c3)nn2c1=O | -3% | -8% | -17% | i | i | -21%
SMILES | SW480 rerep | MCF10A rereplic | HT1080NT lethal | KB-V1 MDR tox | KB-3-1 tox | HT1080 IDH1KD tx
O=S(=O)(c1ccc(F)cc1)N1CCN(CC(O)COCc2ccccc2)CC1 (centres undefined) | -2% | -3% | -3% | 21µM* | i | -2%
CC1(c2ccc3c(c2)OCCCO3)NC(=O)N(CC(=O)NCCc2ccc(F)cc2)C1=O (centres undefined) | . | . | 5% | i | i | 13%
Cc1ccc(S(=O)(=O)N2CCC(C(=O)NC3CCCC3)CC2)cc1Cl | -1% | -1% | -3% | i | i | 0%
O=c1cc(-c2ccccc2)nc2c(-c3ccccc3)c(C(F)(F)F)[nH]n12 | ? | 8.2µM* | ? | ? | i | ?
COC(=O)CS(=O)(=O)c1cc([N+](=O)[O-])ccc1NC(=O)OC | -2% | -4% | -6% | i | i | -4%
Cn1c(/C=C/c2cccc(Br)c2)nc2ccccc2c1=O | 18µM* | 23µM* | ? | ? | ? | ?
O=C(OCC(=O)N1CCN(C(=O)c2ccco2)CC1)c1cc(-c2cccc(Br)c2)nc2ccccc12 | 10% | ? | -16% | 16µM* | i | -18%
Cc1cc(C)c2c(c1)/C(=N/Nc1ccc(S(N)(=O)=O)cc1[N+](=O)[O-])CCC2 | -7% | 2.3µM* | -8% | ? | i | -5%
Cc1ccc(N(CC(O)Cn2c3ccccc3c3ccccc32)S(C)(=O)=O)c(C)c1 (centres undefined) | 5% | ? | 18µM* | 13µM* | 23µM* | ?
COc1ccc(CC(=O)Nc2ccc(-c3noc(-c4ccccc4OC)n3)cc2)cc1 | 2% | 12% | -25% | i | i | ?
COCC(C)NC(=S)NCCc1ccc(Cl)cc1Cl (centres undefined) | ? | ? | -10% | ? | i | -9%
CC(C)(C)C(=O)Nc1nc2c(s1)CN(Cc1ccccc1)CC2 | ? | 5% | -6% | ? | i | 12%
COc1ccc2c(c1)CC1c3c(cc4c(c3-2)OCO4)CC[N+]1(C)[O-] (centres undefined) | -13% | -8% | 10% | i | i | 2%
O=C(O)c1ccccc1NS(=O)(=O)c1cccc2cccnc12 | -4% | -1% | 9% | i | i | 11%[9.24 µM]
CC(Sc1nnc(-c2ccccc2F)o1)C(=O)Nc1ccc(N2CCOCC2)cc1 (centres undefined) | 4% | 3% | -5% | i | i | -9%
COc1ccc(/C=c2\s/c(=C\C(=O)C(C)(C)C)[nH]c2=O)cc1O | 9% | ? | 2% | i | i | -13%
C#CCN(C[C@@H]1[C@@H](OC(=O)NC2CCCC2)[C@@H](OC(=O)NC2CCCC2)Cn2c(=O)ccc(=O)n21)S(=O)(=O)c1ccc(C)cc1 | . | . | 7.3µM* | i | i | 8.2µM*
CC(C)NC(=O)/C(C#N)=C/c1cccc(NC(=O)c2ccccc2Cl)c1 | ? | ? | ? | ? | i | ?
CCC(C)NC(=O)c1ccc(COc2ccccc2Cl)cc1 (centres undefined) | 2% | 3% | -10% | 21µM* | i | -26%
COCCn1c(C)cc(C(=O)CSc2nc3ccccc3c(=O)n2Cc2ccco2)c1C | -2% | 1% | -2% | 0.65µM* | ? | -2%
